Measured values published in PubChem BioAssay.
The source made the active and inactive calls.

Key:
[1] = small molecules captured by biotinylated probe aFSTL3 – biochemical, small-molecule microarray, fluorescence 635/667, stem cell growth factor project, primary screen (AID 1064); settings: higher = more signal;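 also: measures binding of the biotinylated anti-FSTL3 antibody to printed compounds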
[2] = binders from COS7 lysate, DM2A8 probe, primary screen, torsin A project, cell lysate, small-molecule microarray, fluorescence 635/667 (AID 1065); settings: higher = more signal, COS7 lysate expressing mutant human TOR1A
[3] = small molecules captured by biotinylated probe aFGF2 – biochemical, small-molecule microarray, fluorescence 635/667, stem cell growth factor project, primary screen (AID 1067); settings: higher = more signal;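 also: measures binding of biotinylated aFGF2 protein to printed compounds on slides; z-score merges feature fluorescence and signal-to-noise across triplicate slides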
[4] = small molecules captured by biotinylated probe aFGF10 – biochemical, small-molecule microarray, fluorescence 635/667, stem cell growth factor project, primary screen (AID 1071); settings: higher = more signal;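 also: score merges 667 nm spot intensity and signal to noise from triplicate slides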
[5] = molecular target: Neurogenic locus notch homolog protein 2 (Homo sapiens) (UniProt Q04721); test: small molecules binding Notch2 protein – biochemical, small-molecule microarray, 635 nm fluorescence, stem cell growth factors, primary screen (AID 1073); settings: higher = more signal
Sequence of Neurogenic locus notch homolog protein 2 (Homo sapiens) (Q04721 whole entry, looked up, canonical isoform): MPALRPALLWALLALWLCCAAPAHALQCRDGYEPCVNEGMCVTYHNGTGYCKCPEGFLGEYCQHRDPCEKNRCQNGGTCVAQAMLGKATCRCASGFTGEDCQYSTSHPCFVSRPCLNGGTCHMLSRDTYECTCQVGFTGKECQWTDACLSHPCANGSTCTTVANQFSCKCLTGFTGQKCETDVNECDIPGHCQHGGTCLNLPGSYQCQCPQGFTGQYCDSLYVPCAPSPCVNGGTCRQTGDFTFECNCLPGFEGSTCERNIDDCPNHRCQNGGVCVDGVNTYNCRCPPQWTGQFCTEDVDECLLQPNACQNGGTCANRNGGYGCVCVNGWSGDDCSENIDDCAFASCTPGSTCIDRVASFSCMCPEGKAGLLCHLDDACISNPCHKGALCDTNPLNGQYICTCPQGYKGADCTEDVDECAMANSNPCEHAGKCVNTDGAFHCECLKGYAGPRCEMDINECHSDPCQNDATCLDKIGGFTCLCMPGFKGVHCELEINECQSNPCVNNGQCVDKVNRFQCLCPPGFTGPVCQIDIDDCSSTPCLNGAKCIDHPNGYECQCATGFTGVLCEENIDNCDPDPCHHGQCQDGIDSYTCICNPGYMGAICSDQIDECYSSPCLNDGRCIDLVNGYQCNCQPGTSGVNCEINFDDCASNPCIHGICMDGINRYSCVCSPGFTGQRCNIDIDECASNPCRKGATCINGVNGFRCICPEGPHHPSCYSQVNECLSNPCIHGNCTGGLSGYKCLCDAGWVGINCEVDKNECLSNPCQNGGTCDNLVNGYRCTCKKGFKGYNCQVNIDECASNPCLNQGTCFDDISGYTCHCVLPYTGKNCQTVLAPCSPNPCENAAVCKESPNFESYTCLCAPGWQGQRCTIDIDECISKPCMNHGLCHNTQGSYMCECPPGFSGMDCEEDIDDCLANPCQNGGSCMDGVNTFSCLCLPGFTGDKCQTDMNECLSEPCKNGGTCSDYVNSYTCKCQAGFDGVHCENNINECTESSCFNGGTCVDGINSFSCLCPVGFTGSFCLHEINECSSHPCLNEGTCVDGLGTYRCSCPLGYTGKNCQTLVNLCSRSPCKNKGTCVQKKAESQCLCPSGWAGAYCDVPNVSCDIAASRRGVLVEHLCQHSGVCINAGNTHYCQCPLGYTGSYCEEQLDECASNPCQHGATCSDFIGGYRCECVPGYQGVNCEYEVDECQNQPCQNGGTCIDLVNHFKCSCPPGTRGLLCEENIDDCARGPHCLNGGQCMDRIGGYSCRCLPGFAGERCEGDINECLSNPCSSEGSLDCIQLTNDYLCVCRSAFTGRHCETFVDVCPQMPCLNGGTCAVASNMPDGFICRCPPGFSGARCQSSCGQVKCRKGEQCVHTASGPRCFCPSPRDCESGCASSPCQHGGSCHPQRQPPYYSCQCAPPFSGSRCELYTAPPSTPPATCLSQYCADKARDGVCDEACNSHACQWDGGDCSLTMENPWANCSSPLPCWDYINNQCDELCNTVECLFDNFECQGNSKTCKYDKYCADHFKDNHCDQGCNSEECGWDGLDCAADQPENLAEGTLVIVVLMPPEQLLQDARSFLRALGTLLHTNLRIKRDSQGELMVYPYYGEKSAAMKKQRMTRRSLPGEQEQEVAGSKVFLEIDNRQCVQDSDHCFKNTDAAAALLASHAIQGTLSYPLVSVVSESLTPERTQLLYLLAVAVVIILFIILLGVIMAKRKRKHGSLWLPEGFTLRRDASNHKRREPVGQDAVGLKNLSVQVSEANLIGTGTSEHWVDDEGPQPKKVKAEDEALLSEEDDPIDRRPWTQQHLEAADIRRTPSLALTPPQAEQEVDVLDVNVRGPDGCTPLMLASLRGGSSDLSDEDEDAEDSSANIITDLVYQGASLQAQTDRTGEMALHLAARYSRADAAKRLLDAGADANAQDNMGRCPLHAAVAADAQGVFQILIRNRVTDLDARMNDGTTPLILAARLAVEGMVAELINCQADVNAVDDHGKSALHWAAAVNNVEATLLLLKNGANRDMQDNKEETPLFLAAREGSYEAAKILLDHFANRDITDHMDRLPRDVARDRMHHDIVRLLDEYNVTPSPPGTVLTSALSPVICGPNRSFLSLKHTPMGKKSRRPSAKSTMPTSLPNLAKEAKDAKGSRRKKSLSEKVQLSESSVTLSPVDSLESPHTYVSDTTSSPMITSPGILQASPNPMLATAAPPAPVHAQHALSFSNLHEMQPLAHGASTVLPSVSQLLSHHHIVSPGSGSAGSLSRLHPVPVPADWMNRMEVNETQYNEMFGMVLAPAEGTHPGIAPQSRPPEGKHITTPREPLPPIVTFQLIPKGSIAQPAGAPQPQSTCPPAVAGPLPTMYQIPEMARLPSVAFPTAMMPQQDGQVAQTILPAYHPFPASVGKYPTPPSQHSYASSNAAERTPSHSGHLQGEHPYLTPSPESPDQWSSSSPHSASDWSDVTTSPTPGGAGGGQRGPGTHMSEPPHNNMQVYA

[6] = molecular target: Pro-neuregulin-1, membrane-bound isoform (Homo sapiens) (UniProt Q02297); test: small molecules binding neuregulin-1 protein – biochemical, small-molecule microarray, fluorescence 635/667, psychiatric disease protein project, primary screen (AID 1075); settings: NRG1 binding, 635 nm fluorescence, higher = more signal;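 also: score combines 667 nm spot fluorescence with signal to noise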
Sequence of Pro-neuregulin-1, membrane-bound isoform (Homo sapiens) (Q02297 whole entry, looked up, the tested form may be a part, canonical isoform): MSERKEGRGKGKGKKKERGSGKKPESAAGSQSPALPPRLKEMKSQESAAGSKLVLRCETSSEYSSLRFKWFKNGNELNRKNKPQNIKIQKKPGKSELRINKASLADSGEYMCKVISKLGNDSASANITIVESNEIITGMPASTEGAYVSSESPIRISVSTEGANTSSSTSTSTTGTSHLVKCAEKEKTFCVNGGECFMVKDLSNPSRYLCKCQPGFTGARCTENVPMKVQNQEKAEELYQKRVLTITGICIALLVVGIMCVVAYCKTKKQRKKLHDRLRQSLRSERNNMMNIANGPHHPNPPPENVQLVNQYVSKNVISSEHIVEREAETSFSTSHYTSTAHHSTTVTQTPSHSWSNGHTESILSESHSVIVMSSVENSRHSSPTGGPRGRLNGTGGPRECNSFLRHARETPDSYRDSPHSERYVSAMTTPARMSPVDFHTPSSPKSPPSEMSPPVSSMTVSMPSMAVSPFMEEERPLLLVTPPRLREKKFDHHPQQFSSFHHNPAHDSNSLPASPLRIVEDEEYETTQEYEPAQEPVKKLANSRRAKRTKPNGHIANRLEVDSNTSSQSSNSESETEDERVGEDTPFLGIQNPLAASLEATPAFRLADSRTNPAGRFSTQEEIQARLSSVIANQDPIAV

[7] = system: Neuregulin-1 EGF-like domain; test: small molecules binding NRG1 EGF domain – biochemical, small-molecule microarray, 635 nm fluorescence, primary screen (AID 1081); settings: higher = more signal;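 also: binding of the protein to compounds printed on small-molecule microarray slides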
[8] = FRG1 expression reporter modulators in myotubes – cell-based, C2C12 myotubes, firefly/Renilla luciferase, luminescence, FRG1 inhibition for FSHD, primary screen (AID 1084); settings: FRG1 promoter luciferase, higher = more signal, called active from +8 up or from −8 down
[9] = small molecules captured by biotinylated probe aFST – biochemical, small-molecule microarray, fluorescence 635/667, stem cell growth factor project, primary screen (AID 1086); settings: higher = more signal;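 also: score merges 667 nm fluorescence with signal-to-noise of each printed compound spot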
[10] = binders of probe aHhip on microarray, primary screen, stem cell growth factor project, biochemical, small-molecule microarray, fluorescence 635/667 (AID 1087); settings: higher = more signal;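 also: score merges spot fluorescence at 667nm with spot signal to noise ratio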
[11] = system: PRMT1 (protein arginine N-methyltransferase 1); test: small molecules binding arginine methyltransferase PRMT1 – biochemical, small-molecule microarray, 635 nm fluorescence, primary screen (AID 1088); settings: higher = more signal;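 also: binding of Prmt1 protein to compounds spotted on small-molecule microarray slides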
[12] = growth effects on S. cerevisiae YJM789 – YJM789 clinical isolate, OD600, 24 h, basal, primary screen (AID 1089); settings: higher = more signal, called active from +8 up or from −8 down;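 also: growth of clinical yeast isolate S. cerevisiae YJM 789 seeded 1000 cells per well; test concentration not given here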
[13] = S. pombe growth modifiers, basal conditions – strain 972, OD600, 24 h, no modulator, primary screen (AID 1090);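 also: basal condition with compound alone and no growth modifier present; test concentration not given here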; settings: S. pombe 972 growth, higher = more signal, called active from +8 up or from −8 down
[14] = budding yeast growth modifiers under rapamycin – strain BY4716, OD600, 96 h, primary screen (AID 1091); also: test concentration not given here; settings: S. cerevisiae BY4716 + rapamycin, higher = more signal, called active from +8 up or from −8 down
[15] = molecular target: Torsin-1A-interacting protein 2 (Homo sapiens) (UniProt Q8NFQ8); test: small molecules binding lysate-expressed LULL1 – cell lysate, human LULL1 lysate, 635/667 nm fluorescence, primary screen (AID 1092); settings: small-molecule microarray, hLULL1 lysate binding, 635 nm fluorescence; higher = more signal;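 also: probe is lysate of COS7 cells overexpressing human LULL1; score merges per-feature 667 nm fluorescence with signal-to-noise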
Sequence of Torsin-1A-interacting protein 2 (Homo sapiens) (Q8NFQ8 whole entry, looked up): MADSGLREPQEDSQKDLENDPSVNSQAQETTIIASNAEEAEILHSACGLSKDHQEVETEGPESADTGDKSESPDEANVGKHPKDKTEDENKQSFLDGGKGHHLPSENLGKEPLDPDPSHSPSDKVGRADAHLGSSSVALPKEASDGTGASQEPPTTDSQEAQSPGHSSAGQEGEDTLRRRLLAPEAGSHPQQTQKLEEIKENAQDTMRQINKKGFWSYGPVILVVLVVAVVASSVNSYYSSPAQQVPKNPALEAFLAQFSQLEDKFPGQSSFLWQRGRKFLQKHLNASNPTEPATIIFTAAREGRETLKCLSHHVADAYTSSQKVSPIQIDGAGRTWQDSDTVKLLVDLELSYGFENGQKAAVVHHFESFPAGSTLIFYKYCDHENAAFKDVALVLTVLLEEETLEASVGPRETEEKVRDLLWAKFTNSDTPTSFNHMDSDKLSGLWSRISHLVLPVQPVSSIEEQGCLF

[16] = optical density change of DRC41 E. coli – strain DRC41, OD650, 24 h, E. coli filamentation project, primary screen (AID 1093);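 also: MC1000 strain lacking acrAB efflux and sulA so SOS filamentation is blocked; test concentration not given here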; settings: E. coli DRC41 growth, higher = more signal, called active from +8 up or from −8 down
[17] = probe aLefty2 binding to arrayed compounds – biochemical, biotinylated probe, 635/667 nm fluorescence, primary screen (AID 1094); settings: small-molecule microarray, higher = more signal;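 also: score merges spot fluorescence near 667 nm with spot signal-to-noise ratio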
[18] = system: Noggin (protein binding on small-molecule microarray); test: small molecules binding Noggin protein – biochemical, 635/667 nm fluorescence, primary screen (AID 1095); settings: 635 nm fluorescence, higher = more signal;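 also: score merges 667 nm feature fluorescence with signal to noise over triplicate slides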
[19] = molecular target: Neurogenic locus notch homolog protein 3 (Homo sapiens) (UniProt Q9UM47); test: small molecules binding NOTCH3 protein – biochemical, 635/667 nm fluorescence, primary screen (AID 1096); settings: small-molecule microarray, 635 nm fluorescence, higher = more signal
[20] = probe aEGFR binding to arrayed compounds – biochemical, biotinylated probe, 635/667 nm fluorescence, primary screen (AID 1097); settings: small-molecule microarray, higher = more signal;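 also: probe is a biotinylated anti-EGFR antibody binding compounds printed on slides; score combines fluorescence near 667 nm and signal to noise of each spot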

SMILES	composite z-score [1]	composite z-score [2]	composite z-score [3]	composite z-score [4]	composite z-score [5]	composite z-score [6]	composite z-score [7]	z-score [8]	composite z-score [9]	composite z-score [10]	composite z-score [11]	z-score [12]	z-score [13]	z-score [14]	composite z-score [15]	z-score [16]	composite z-score [17]	composite z-score [18]	composite z-score [19]	composite z-score [20]
C=CCC(OC(C)=O)[C@@H]1[C@@H](N(Cc2cc3ccccc3o2)C(=O)c2ccc(-c3ccccc3)cc2)c2cc(OCCCO)ccc2N1C(=O)c1ccc(-c2ccccc2)cc1 (stereo not given in full)	0.218	-0.352	-0.0985	0.0925	0.11	-0.196	-0.714	-1.24 (inactive)	0.105	-0.0994	-0.527	1.13 (inactive)	0.0977 (inactive)	1.38 (inactive)	0.94	1.95 (inactive)	0.0711	-0.397	-0.402	-0.0444
C=CCN1C(=O)[C@@]2(O[C@@H](CCO)[C@H]([Si](C)(C)c3ccc(OC)cc3)[C@H]2C)c2cc(N3C(=O)c4cccc5cccc3c45)ccc21	-0.149	0.0485	-0.113	0.349	0.24	0.769	0.876	-1.42 (inactive)	-0.169	-0.0994	1.18	2.89 (inactive)	1.89 (inactive)	36.3 (active)	1.15	1.93 (inactive)	-0.156	-0.106	-0.0485	-0.147
CO[C@H]1O[C@H](CO)[C@@H](OC(=O)Nc2ccccc2)[C@H](OC(=O)Nc2ccccc2-c2ccccc2)[C@H]1OC(=O)Nc1ccccc1-c1ccccc1	0.183	1.85	-0.0449	0.567	0.555	1.31	1.3	-0.114 (inactive)	0.714	-0.0296	1.54	-2.03 (inactive)	-0.674 (inactive)	1.22 (inactive)	2.91	1.39 (inactive)	-0.0699	0.764	0.965	-0.0978
CO[C@H]1O[C@H](CO)[C@@H](OC(=O)Nc2ccccc2)[C@H](OC(=O)Nc2ccccc2-c2ccccc2)[C@@H]1OC(=O)Nc1ccccc1-c1ccccc1	-0.711	0.606	-0.0141	0.901	1.49	1.7	1.31	-0.979 (inactive)	0.325	-0.0346	1.53	1.17 (inactive)	-0.271 (inactive)	-0.471 (inactive)	3.13	1.36 (inactive)	0.0623	0.926	1.06	0.423
C[C@@H](OCc1ccccc1)C1NC(=O)[C@@]23C(=O)N[C@@H](Cc4ccccc4)C2[C@H](C)[C@@]2(C)O[C@H]2C3/C=C/C/C=C\CNC(=O)[C@@H]2CCCN2C1=O (stereo not given in full)	-0.0401	-0.332	-0.146	-0.595	-0.571	-0.52	0.633	1.91 (inactive)	-0.111	-0.343	-0.449	-0.399 (inactive)	-0.985 (inactive)	-0.266 (inactive)	-0.139	2.34 (inactive)	-0.0901	-0.315	-0.665	-0.209
CC(C)C[C@@H]1NC(=O)[C@H]2C[C@@H](C(=O)NCCCC[N+](C)(C)C)[C@@H](c3cccc(OCCO)c3)N2C1=O	-0.746	1.9	-0.138	0.253	-0.942	1.95	1.43	0.683 (inactive)	-0.233	-0.717	0.617	-0.276 (inactive)	-0.262 (inactive)	-2.33 (inactive)	3.37	0.395 (inactive)	-0.348	1.21	1.03	0.009
COc1ccc([Si](C)(C)[C@@H]2[C@@H](CCn3cc([C@H](O)c4ccccc4)nn3)O[C@]3(C(=O)N(C)c4c(Br)cc(C)cc43)[C@H]2C)cc1	0.114	0.301	-0.116	-0.246	-0.802	-0.115	-0.288	-2.54 (inactive)	-0.43	0.154	-0.0221	-2.54 (inactive)	-0.793 (inactive)	0.406 (inactive)	0.215	2.87 (inactive)	-0.0295	0.0639	-0.707	0.0089
[N-]=[N+]=NCc1ccccc1C[C@]1(C(=O)NCc2ccccc2)N=C(c2ccc(OCCCO)cc2)O[C@H]1c1ccccc1	1.45	1.21	0.135	0.17	1.15	0.994	0.97	-2.74 (inactive)	0.407	-0.224	0.544	2.2 (inactive)	2.85 (inactive)	35.5 (active)	2.47	1.85 (inactive)	0.52	-0.577	0.224	0.1
O=C(NO)[C@]1(Cc2ccccc2)N=C(c2ccc(OCCCO)cc2)O[C@@H]1c1ccccc1	0.464	1.2	-0.246	-0.134	-0.66	0.545	-0.921	-1.62 (inactive)	0.14	-0.0645	-0.269	-4.96 (inactive)	-3.08 (inactive)	-1.94 (inactive)	-0.231	3.42 (inactive)	0.0204	-0.0613	-1.1	-0.174
